# Reference: ChEMBL document CHEMBL3988442, “University of Dundee, Small-Polar-MMV Screening Library” (2021)
# Out of some 48,000 compounds screened, about 13,000 (27%) showed an effect of 50% or more. Some of the results follow.
# System: Wolbachia pipientis
# Assay: Anti-Wolbachia Cell-Based Screen
# Type: functional
# Set-up: scale not given: in the data most compounds retested in dose-response had high values
# Settings: 5 µM
row,SMILES,Percent Effect
1,CCc1n[nH]c(C(=O)NCCn2nccc2C)c1C,177.1%
2,N#Cc1cccc(CN2C[C@@H](F)[C@@H](OCc3nc4ccccc4[nH]3)C2)c1,3.783%
3,CC(=O)N1CCCN(C(C)C(=O)Nc2ccnn2C(C)C)CC1 (centres undefined),14.5%
4,Cc1ccc(CN(Cc2ccccn2)C(=O)C2CCCCCN2C)s1 (centres undefined),-49.91%
5,Cc1ccc(CS(=O)(=O)CC(=O)NCc2ccccc2F)cc1,-26.12%
6,Cc1nn(C)c(C)c1C1CCCN1CCOc1ccccc1C#N (centres undefined),-7.684%
7,Cc1ccsc1CCNC(C)C(=O)NC1CCCC1 (centres undefined),3.624%
8,CC(=O)N1CCN(Cc2ccc(C(F)(F)F)cc2F)CC(O)C1 (centres undefined),-3.674%
9,CC(NCCN1CCC(N(C)C)CC1)c1ccc(Cl)s1 (centres undefined),1.149%
10,CC(Cn1cncn1)NC(=O)NCC(C)(C)c1ccc(F)cc1 (centres undefined),10.62%
11,Cc1nc(C)n(CC2CCCN2Cc2cc(C)on2)n1 (centres undefined),-8.278%
12,O=C(CNC(=O)c1ccoc1)NC(c1ccc(F)cc1)C(F)(F)F (centres undefined),0.03163%
13,Cc1cc(C(=O)N2CC[C@H](OCC3CC3)[C@@H]2Cc2cccnc2)no1,-4.828%
14,CCCc1cc(C(=O)NCCCn2nnc3ccccc32)no1,2.161%
15,COc1cc(N2CCCC3(CCN(c4cncnc4)C3=O)C2)ncn1 (centres undefined),-10.96%
16,Cc1sc(-c2ccco2)nc1C(=O)N(CC(N)=O)C1CCCC1,-7.156%
17,CC(=O)N(C)CCc1nc(-c2cc(C(N)=O)co2)cs1,-0.5467%
18,COC1CCN(CCNC(=O)NCC(C)c2cccc(C)c2)CC1 (centres undefined),5.114%
19,CC(C)CNC(=O)Nc1cccc(CN2CCOC2=O)c1,-15.82%
20,Cc1ccc2[nH]c(CN(C)Cc3ccccc3C(=O)O)nc2c1,-3.287%
21,CC1(c2nccs2)CCN(C(=O)CC2CCOCC2)CC1,133.3%
22,Cc1nn(C)c(N(C)C)c1CNCCC(=O)NC1CCCC1,122.8%
23,Cc1nn(CCC(=O)N2CCN(Cc3cnn(C)c3C)CC2)c(C)c1Br,118.1%
24,Cc1ccc(F)cc1-c1ccc(N)nc1,-13.87%
25,COc1ncc(CN2CCOC(C)(C(=O)N3CCOCC3)C2)cn1 (centres undefined),124.6%

row,SMILES,Percent Effect
1,CC(C)Cc1cc(C(=O)NCC2CCN(c3ccccc3F)C2)on1 (centres undefined),-10.11%
2,Cc1nc(C)c(CN2CCOC(CNc3cccnn3)C2)s1 (centres undefined),87.52%
3,CC(O)c1cccc(N2CCC3(CCC(=O)N(CC(N)=O)C3)CC2)n1 (centres undefined),-13.92%
4,CNC(=O)CN1C(=O)CCC12CCCN(Cc1ccccc1F)C2 (centres undefined),-35.38%
5,CC(C)c1nc(C2CCCN2CCOCC2CC2)no1 (centres undefined),114%
6,COCCN1CCC2(CCCN(C(=O)c3cncn3C)C2)CC1.O=C(O)C(F)(F)F,-17.89%
7,CN(Cc1cccnc1)[C@@H]1CN(C(=O)c2ccoc2)[C@@H]2CCCO[C@H]12.O=C(O)C(F)(F)F.O=C(O)C(F)(F)F,116.4%
8,O=C(NCC1(C(=O)O)CCC1)c1nnn(-c2ccc(F)cc2)c1C1CC1,4.547%
9,CN(CCc1ccccn1)C(=O)c1ccccc1F,-16.13%
10,COc1ccccc1OC1CCN(C(=O)c2cnc(C)s2)CC1,3.926%
11,CN(C)Cc1cc(=O)n2c(n1)CN(S(=O)(=O)C1CC1)CCC2.O=C(O)C(F)(F)F,96.54%
12,CC(=O)NCc1ccc(-c2ccccc2C(=O)O)cn1,125.9%
13,Cc1ccc(CNC2CCCc3c2cnn3Cc2ccccc2)s1.Cl (centres undefined),8.556%
14,O=C(C1CN(c2ncc(F)cn2)CC12CCOCC2)N1CC=CC1.O=C(O)C(F)(F)F (centres undefined),-11.35%
15,CCN(CC)C(=O)c1nnn(Cc2ccccc2)c1OC,4.418%
16,Cc1cccnc1CNC(=O)NC(C)Cc1c(C)nn(C)c1C (centres undefined),-5.579%
17,COc1ccc(CNC[C@H]2COCc3nc4cc(F)ccc4n32)cc1,-1.545%
18,Cc1ncsc1-c1nnc(C2CCN(Cc3cccc(Cl)c3)CC2)o1,113.8%
19,CC(C)N[C@@H]1CO[C@H](CNC(=O)c2cccs2)[C@H]1O,0.5301%
20,CCc1n[nH]c(C2CN(Cc3nccn3CC)CCO2)n1 (centres undefined),-1.514%
21,COc1ccc(-c2nc3c([nH]2)CCCNC3=O)cc1OC,96.66%
22,COc1cccc(CNC(=O)c2cccnc2N)c1,120.4%
23,O=C(c1cnccn1)N1C[C@@H]2OCC(=O)N(CC3CCCCC3)[C@@H]2C1,-4.007%
24,CN(C)Cc1cn2c(n1)CN(CC1CCCC1)CC2.O=C(O)C(F)(F)F.O=C(O)C(F)(F)F,-16.91%
25,COCc1noc(Cn2c(=O)[nH]c3ccccc32)n1,93.82%

row,SMILES,Percent Effect
1,COCCn1nc(C(=O)N2CCCC2c2cccc(F)c2)ccc1=O (centres undefined),1.762%
2,Cc1noc(C2CCC3(CCN(C(=O)c4ncccn4)CC3)O2)n1 (centres undefined),110.9%
3,COCCn1cc(NC(=O)NCC2CCN(c3ccccc3)C2)cn1 (centres undefined),6.997%
4,CNC(=O)C1CN(Cc2ccc(C#N)cc2F)c2ccccc2O1 (centres undefined),-15.36%
5,COc1cccc(C(=O)NCCCN2CCc3ccccc3C2)c1OC,-7.552%
6,Cc1ncsc1CCN(C)C1CCN(c2ncnc3[nH]cnc23)CC1,13.21%
7,CC(C)n1cc(CN2CCCN(C(=O)c3ccoc3)CC2)cn1,-9.039%
8,Cn1cc(CNS(=O)(=O)c2cc(F)ccc2F)cn1,-25.59%
9,CN1CCOCC12CCN(c1ccc(C#N)cc1)CC2.O=C(O)C(F)(F)F,-6.092%
10,O=C(NC1CCOCC1)c1cccc(C2CCCNC2)c1 (centres undefined),85.12%
11,CCCn1ccnc1CN1CCCC1c1ccccn1 (centres undefined),6.189%
12,CCC(Nc1nc(C)nc2onc(C)c12)c1cccs1 (centres undefined),84.62%
13,CN(CCN1CCCCCC1)C(=O)c1cc(CN2CCCC(O)C2)on1 (centres undefined),-22.76%
14,COc1cccc(COCC(=O)N2CCCC(c3nncn3C)C2)c1 (centres undefined),-0.5429%
15,N#Cc1cccnc1NCc1ccc(S(=O)(=O)NC2CC2)cc1,-3.149%
16,O=C(C1CCOC1)N1CCN(CC2CC2)c2ccccc21 (centres undefined),109.4%
17,O=c1oc(-c2ccc(F)cc2)nn1CCS(=O)(=O)c1ccccc1,3.372%
18,O=C1CCCN1Cc1ncn2c1CN(C(=O)NC1CCCCC1)CCC2,133.6%
19,O=C(Cn1cc(I)cn1)N1CCOCC1,0.7374%
20,O=C(O)Cc1cccc(-n2ccnc2-c2ccc(F)c(Cl)c2)c1,-0.5745%
21,O=c1[nH]nc2c(S(=O)(=O)N3CCN(c4ccc(F)cc4)CC3)cccn12,130.4%
22,CC(C)CC(CNC(=O)NCc1cc[nH]n1)N1CCOCC1 (centres undefined),6.619%
23,COCCN1CCC(Cc2cnc(-c3ccccc3C(=O)O)cn2)CC1,103.8%
24,CCc1c(C)nc(C)nc1N1C[C@@H](CN(C)CCN(C)C)[C@@H](CO)C1,17.56%
25,Cc1ccsc1CN1CCc2c(nc(N3CCCCC3C)[nH]c2=O)C1 (centres undefined),117.5%

row,SMILES,Percent Effect
1,COc1cc(CN2CCC3(CC2)[C@H](O)C[C@@H]3OCCO)ccc1F,8.427%
2,OCCN(Cc1nc(-c2ccc3c(c2)OCO3)no1)Cc1cccs1,121.2%
3,CN1Cc2cc(F)ccc2N(CC(C)(C)O)CCC1=O,116.8%
4,COc1cc(-c2cc(NC3CCCC3)nc3[nH]ccc23)nc(N)n1,-4.005%
5,CC(C)n1cc(CN2CCCN(C(=O)c3nccnc3N)CC2)cn1,-14.33%
6,CCOCC(=O)N1C[C@@H]2CC[C@H](C1)N(Cc1ccccn1)C2=O,2.863%
7,CCOc1ncccc1Cn1cc(-c2cncnc2)nn1,-4.97%
8,Cc1ccc(OCCN(C)Cc2cscn2)cc1,-7.225%
9,CC(C)(CNC(=O)Nc1nccs1)N1CCOCC1,-4.16%
10,COc1cccc(-c2n[nH]c3c2CN(C(=O)c2ccncc2)CC3)c1,-11.9%
11,CCCNC(=O)c1cc2c(c3ccccc3n2C)n1C(=O)N(C)C,-57.33%
12,COc1ccc(-c2cnc3c(c2)CN(C2CC2)C(=O)CCN3)cc1,106.7%
13,Cc1c(CS(C)(=O)=O)cccc1NC(=O)CC1CCCC1,-14.57%
14,CC(C)OCc1ncn2c1CN(Cc1nccs1)CCC2.O=C(O)C(F)(F)F,19.89%
15,O=C(c1cc(Cl)ccc1OC1CCN(C2CCCC2)CC1)N1CC(O)C1,4.812%
16,Cc1ccc(CN(Cc2c[nH]cn2)C2CC(C)(C)NC(C)(C)C2)o1.O=C(O)CC(O)(CC(=O)O)C(=O)O,1.098%
17,COc1ccc(COCC(O)CN(C)c2ccc(C)cc2C)cc1 (centres undefined),10.8%
18,N#CC1C(=O)Nc2c(cnn2C2CCCC2)C12CCCC2 (centres undefined),15.25%
19,O=C(NCC1CCOC1)N1CCN(Cc2ccc3c(c2)CCO3)CC1 (centres undefined),-2.282%
20,CC(C)COCC1CN(Cc2ccsc2)Cc2ncn(C)c21 (centres undefined),90.56%
21,CN1C[C@@H](NC(=O)CC(C)(C)C)C[C@H]1c1nc(-c2cnccn2)no1,-6.894%
22,CC(C)N(C)Cc1cnc2n1CCN(C(=O)Cc1ccsc1)C2.O=C(O)C(F)(F)F,75.58%
23,CN(C)Cc1cc(CC2(NCc3ccc(C#N)cc3)COC2)no1,1.695%
24,O=C(c1ccoc1)N1C[C@@H]2CN(c3ncccn3)C[C@@H]2C1,-12.12%
